# Counter-ions that a name gives are not always drawn. Values without a mark were called inactive.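 The calls were made as follows: active = AUC significantly below DMSO controls by Student t-fit with adjusted P under 0.01; inactive = not significantly reduced.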
# Tested on: Haemophilus parainfluenzae
# Assay: growth AUC normalised to DMSO control (fraction of control); higher = less growth inhibition, active = hit call of the paper
# Details: 20 µM
# How it was run: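 Hemin and NAD were added to the medium for Haemophilus parainfluenzae. All pathogens, after two anaerobic passages, were inoculated at a starting OD578 of 0.01 into pre-reduced mGAM plates with 20 μM compound and 1% DMSO under breathable seals, and OD578 was read hourly for 24 h in three biological replicates. AUC of each growth curve was obtained with the trapezoidal rule up to the exponential-to-stationary transition and normalised to DMSO controls from the same plate.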
row,SMILES,growth AUC normalised to DMSO control
1,O=C(O)c1cc(-c2ccc(F)cc2F)ccc1O [Diflunisal],0.916
2,O=C1NCN(c2ccccc2)C12CCN(CCCC(c1ccc(F)cc1)c1ccc(F)cc1)CC2 [Fluspirilene],1.05
3,Nc1ccn([C@H]2CC[C@@H](CO)O2)c(=O)n1 [Zalcitabine],1.06
4,COc1ccccc1N1CCN(CC(O)COc2cccc3ccccc23)CC1 (stereo not drawn) [Naftopidil dihydrochloride],0.971
5,COc1cc(C(=O)NCc2ccc(OCCN(C)C)cc2)cc(OC)c1OC [Trimethobenzamide hydrochloride],1.05
6,CN(C)C(=N)NC(=N)N [Metformin hydrochloride],1.03
7,CCn1cc(C(=O)O)c(=O)c2cc(F)c(N3CCNCC3)cc21 [Norfloxacin],0.0519 (active)
8,Nc1nnc(-c2cccc(Cl)c2Cl)c(N)n1 [Lamotrigine],1.01
9,CN1CCN(CCCN2c3ccccc3Sc3ccc(Cl)cc32)CC1 [Prochlorperazine dimaleate],0.913
10,CCOC(=O)C(C)(C)Oc1ccc(Cl)cc1 [Clofibrate],1.01
11,COC(=O)Nc1nc2cc(C(=O)c3ccccc3)ccc2[nH]1 [Mebendazole],0.983
12,CO/N=C(\C(=O)N[C@@H]1C(=O)N2C(C(=O)O)=C(COC(N)=O)CS[C@H]12)c1ccco1 [Cefuroxime sodium salt],0.0255 (active)
13,CC(CN(C)C)CN1c2ccccc2CCc2ccccc21 (stereo not drawn) [Trimipramine maleate salt],1.07
14,C[C@]12C=CC(=O)C=C1CC[C@@H]1[C@@H]2C(=O)C[C@@]2(C)[C@H]1CC[C@]2(O)C(=O)CO [Prednisone],1.01
15,CCCOc1cc(N)ccc1C(=O)OCCN(CC)CC [Propoxycaine hydrochloride],1.04
16,CN(C)CCCO[C@@H]1[C@H]2OC(C)(C)O[C@H]2O[C@@H]1[C@H](O)CO [Amiprilose hydrochloride],0.963
17,O=C(OCCOCCO)c1ccccc1Nc1cccc(C(F)(F)F)c1 [Etofenamate],0.992

row,SMILES,growth AUC normalised to DMSO control
1,CN(C)CCCN1c2ccccc2CCc2ccc(Cl)cc21 [Clomipramine hydrochloride],0.922
2,O=C1NCC2(CCN(CCc3ccccc3)CC2)O1 [Fenspiride hydrochloride],0.967
3,CCc1c(C)[nH]c2c1C(=O)C(CN1CCOCC1)CC2 (stereo not drawn) [Molindone hydrochloride],1.01
4,Cc1ncc([N+](=O)[O-])n1CC(O)CCl (stereo not drawn) [Ornidazole],1
5,O=C1NCCN1CCN1CCC(c2cn(-c3ccc(F)cc3)c3ccc(Cl)cc23)CC1 [Sertindole],1
6,C[C@@H](O)[C@H]1C(=O)N2C(C(=O)O)=C(S[C@@H]3CN[C@H](C(=O)N(C)C)C3)[C@H](C)[C@H]12 [Meropenem],0.283 (active)
7,CN(C)CCC(c1ccc(Cl)cc1)c1ccccn1 (stereo not drawn) [Chlorpheniramine maleate],0.995
8,CN(C)CCn1nnnc1SCC1=C(C(=O)O)N2C(=O)[C@@H](NC(=O)Cc3csc(N)n3)[C@H]2SC1 [Cefotiam hydrochloride],0.0401 (active)
9,CC(C)Cn1cnc2c(N)nc3ccccc3c21 [Imiquimod],1.08
10,NNc1nncc2ccccc12 [Hydralazine hydrochloride],1.03
11,Clc1ccc(CO/N=C(\Cn2ccnc2)c2ccc(Cl)cc2Cl)c(Cl)c1 [Oxiconazole nitrate],1.01
12,O=c1[nH]c(=O)n([C@H]2C[C@H](O)[C@@H](CO)O2)cc1F [Floxuridine],0.0967 (active)
13,CC(=O)S[C@@H]1CC2=CC(=O)CC[C@]2(C)[C@H]2CC[C@@]3(C)[C@@H](CC[C@@]34CCC(=O)O4)[C@H]12 [Spironolactone],0.891
14,CN(C)CCN(Cc1ccccc1)c1ccccn1 [Tripelennamine hydrochloride],1.01
15,CCCCNC(=O)NS(=O)(=O)c1ccc(C)cc1 [Tolbutamide],0.99
16,CCN1C(=O)NC(c2ccccc2)C1=O (stereo not drawn) [Ethotoin],1.01

# Source: the supplement of paper PMC12350171
